Experimental data as given in PubChem BioAssay (NCI).
This is part of a sample that, as a whole, favours compounds with a hit. Of some 83,000 tested, about 20% had one in any assay.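 How to read the values: 0–100, growth inhibition (40 = 60% inhibited); 0, no net growth; -100 to 0, cell death (-40 = 40% of starting cells died; -100 = all dead).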 Active and inactive are the calls of the source. How the source made its calls: active means growth percent below 10; inactive means the rest.

Assays:
Assay in all cases: NCI-60 one-dose screen, 48 h (100 = growth as untreated, 0 = no growth, -100 = all killed)
NCI-H23 lung = details: 10 µM unless noted
NCI-H226 lung = details: 10 µM unless noted
NCI-H322M lung = details: 10 µM unless noted
HOP-62 NSCLC = details: 10 µM unless noted
NCI-H460 lung = details: 10 µM unless noted
HOP-92 NSCLC = details: 10 µM unless noted
NCI-H522 lung = details: 10 µM
786-0 renal = details: 10 µM unless noted
COLO 205 colon = details: 10 µM unless noted
DU-145 prostate = details: 10 µM unless noted
MALME-3M melanoma = details: 10 µM unless noted
MDA-MB-231 breast = details: 10 µM unless noted
RXF 393 renal = details: 10 µM unless noted
SF-268 CNS = details: 10 µM unless noted
SF-295 CNS = details: 10 µM unless noted
SF-539 CNS = details: 10 µM unless noted
M14 melanoma = details: 10 µM unless noted
K-562 leukemia = details: 10 µM unless noted
UACC-257 melanoma = details: 10 µM unless noted

| SMILES | growth (NCI-H23 lung) | growth (NCI-H226 lung) | growth (NCI-H322M lung) | growth (HOP-62 NSCLC) | growth (NCI-H460 lung) | growth (HOP-92 NSCLC) | growth (NCI-H522 lung) | growth (786-0 renal) | growth (COLO 205 colon) | growth (DU-145 prostate) | growth (MALME-3M melanoma) | growth (MDA-MB-231 breast) | growth (RXF 393 renal) | growth (SF-268 CNS) | growth (SF-295 CNS) | growth (SF-539 CNS) | growth (M14 melanoma) | growth (K-562 leukemia) | growth (UACC-257 melanoma) |
| --- | --- | --- | --- | --- | --- | --- | --- | --- | --- | --- | --- | --- | --- | --- | --- | --- | --- | --- | --- |
| O=[N+]([O-])c1cc([N+](=O)[O-])c(N2CCCC2)cc1NN=C(c1ccc(O)cc1)c1ccc(O)cc1 | 9.44% (active) | 94.8% (inactive) | 91.7% (inactive) | 23.3% (inactive) | 9.13% (active) | 87.7% (inactive) | -42% (active) | 0.661% (active) | 30.6% (inactive) | 95.8% (inactive) | 140% (inactive) | 93.6% (inactive) | -22.2% (active) | 77.3% (inactive) | 79.6% (inactive) | 61.9% (inactive) | 7.88% (active) | – | – |
| CC(=O)Nc1ccc(C(=O)COc2ccc(/C=C3\CCc4ccccc4C3=O)cc2)cc1 | 108% (inactive) | 94.8% (inactive) | 108% (inactive) | 113% (inactive) | 124% (inactive) | 114% (inactive) | 92.4% (inactive) | 97% (inactive) | 143% (inactive) | – | – | 103% (inactive) | – | 93.6% (inactive) | 104% (inactive) | 115% (inactive) | 115% (inactive) | 80.4% (inactive) | 98.9% (inactive) |
| COc1cc2c(cc1OC)C(=O)/C(=C/c1cccc(OCC(=O)c3ccccc3)c1)C2 | 90.8% (inactive) | 86.1% (inactive) | 75% (inactive) | 105% (inactive) | 90.4% (inactive) | 40.9% (inactive) | 48.3% (inactive) | 91.2% (inactive) | 119% (inactive) | – | 145% (inactive) | 97.9% (inactive) | – | 94.9% (inactive) | 104% (inactive) | 78.2% (inactive) | 96.3% (inactive) | 43.8% (inactive) | 95.4% (inactive) |
| CC(C)=CCNc1ncnc2c1ncn2C1OC(COP(=O)(O)O)C(O)C1O (stereo unspecified) | 57.8% (inactive) | 45.7% (inactive) | 41.1% (inactive) | 46.1% (inactive) | 80.3% (inactive) | 74.5% (inactive) | 9.55% (active) | 43.3% (inactive) | 63% (inactive) | 4.87% (active) | 68.5% (inactive) | 5.56% (active) | – | 59.9% (inactive) | 25.6% (inactive) | 52% (inactive) | 50.5% (inactive) | 16.1% (inactive) | 94.1% (inactive) |
| O=C(O)c1ccc(CNS(=O)(=O)c2ccc3ccccc3c2)cc1 | 119% (inactive) | 100% (inactive) | 114% (inactive) | 112% (inactive) | 120% (inactive) | 132% (inactive) | 104% (inactive) | 106% (inactive) | 105% (inactive) | 93.7% (inactive) | 93.7% (inactive) | 105% (inactive) | – | 96.2% (inactive) | 105% (inactive) | 106% (inactive) | 103% (inactive) | 94.5% (inactive) | 99.1% (inactive) |
| CCN(CC)c1ccc(/C=C/C(=O)c2cccc(NS(C)(=O)=O)c2)cc1 | 18.7% (inactive) | 43.1% (inactive) | 89% (inactive) | 42.6% (inactive) | 42.3% (inactive) | 19.9% (inactive) | 4.67% (active) | 32.3% (inactive) | 62.3% (inactive) | 49.6% (inactive) | 76.2% (inactive) | 43% (inactive) | – | 61.5% (inactive) | 47.5% (inactive) | 40.6% (inactive) | – | – | – |
| C1CCC(C(CC2CCCCN2)C2CCCCC2)CC1 (stereo unspecified) | 9.26% (active) | 28% (inactive) | 49.8% (inactive) | -81.6% (active) | -84.3% (active) | -2.64% (active) | -16.8% (active) | -86.7% (active) | -63.6% (active) | 14% (inactive) | -73.2% (active) | 1.11% (active) | – | 49.9% (inactive) | -62.9% (active) | -35.9% (active) | -88.2% (active) | -64.9% (active) | – |
| Cc1ccc(OCC(=O)Nc2ccc(Oc3ccccc3)cc2)c([N+](=O)[O-])n1 | 47% (inactive) | 68.8% (inactive) | 95% (inactive) | 79.6% (inactive) | 76.3% (inactive) | 73.7% (inactive) | 33.2% (inactive) | 66.3% (inactive) | 94.5% (inactive) | 90.4% (inactive) | 87.7% (inactive) | 85.4% (inactive) | 66.1% (inactive) | 86.5% (inactive) | 89.5% (inactive) | 78.3% (inactive) | 74.7% (inactive) | – | – |
| COc1ccc(C(=O)COc2ccc(/C=C3\Oc4ccc5ccccc5c4C3=O)cc2)cc1 | 90.7% (inactive) | 107% (inactive) | 100% (inactive) | 104% (inactive) | 110% (inactive) | 94.9% (inactive) | 64% (inactive) | 106% (inactive) | 121% (inactive) | – | 85.5% (inactive) | 97% (inactive) | – | 104% (inactive) | 102% (inactive) | 72.5% (inactive) | 99.5% (inactive) | 83% (inactive) | 98.3% (inactive) |
| CC(=O)c1ccccc1NC(=O)C(C)(c1ccccc1)c1ccccc1 | 82.7% (inactive) | 91% (inactive) | 89.3% (inactive) | 40.4% (inactive) | 106% (inactive) | 86.4% (inactive) | 77.3% (inactive) | 92.5% (inactive) | 114% (inactive) | – | 83% (inactive) | 88.8% (inactive) | – | 92.6% (inactive) | 86.1% (inactive) | 105% (inactive) | 99.9% (inactive) | 72.5% (inactive) | 85.9% (inactive) |
| CCCCN1c2nc3ccccc3cc2Sc2cc3ccccc3nc21 | 97.6% (inactive) | 93.2% (inactive) | 104% (inactive) | 90.7% (inactive) | 99% (inactive) | 28.4% (inactive) | 92.8% (inactive) | 98.5% (inactive) | 132% (inactive) | – | 117% (inactive) | 76.4% (inactive) | – | 91.7% (inactive) | 768% (inactive) | 100% (inactive) | 103% (inactive) | 99.4% (inactive) | 104% (inactive) |
| CCOC(=O)CCC(=O)O[C@H]1[C@H](O[C@@H]2[C@@H](C)[C@H](O[C@H]3C[C@@](C)(OC)[C@@H](O)[C@H](C)O3)[C@@H](C)C(=O)O[C@H](CC)[C@@](C)(O)[C@H](O)[C@@H](C)C(=O)[C@H](C)C[C@@]2(C)O)O[C@H](C)C[C@@H]1N(C)C | 99.6% (inactive) | 97.2% (inactive) | 90.2% (inactive) | 94.6% (inactive) | 119% (inactive) | 102% (inactive) | 92.6% (inactive) | 98.2% (inactive) | 109% (inactive) | 119% (inactive) | 99.4% (inactive) | 106% (inactive) | 110% (inactive) | 115% (inactive) | 104% (inactive) | 101% (inactive) | 97.2% (inactive) | – | 113% (inactive) |
| Cc1nn(-c2nc3ccccc3s2)c(C)c1Oc1ccccc1O | 109% (inactive) | 80.5% (inactive) | 101% (inactive) | 53.3% (inactive) | 24.6% (inactive) | 93.2% (inactive) | 59.9% (inactive) | 89.2% (inactive) | 92.3% (inactive) | 68.2% (inactive) | 76.9% (inactive) | 70.8% (inactive) | – | 60.5% (inactive) | 58.8% (inactive) | 60.9% (inactive) | 63.7% (inactive) | 31.8% (inactive) | 104% (inactive) |
| O=C(COc1ccc(/C=C2\Oc3ccc4ccccc4c3C2=O)cc1)c1ccc([N+](=O)[O-])cc1 | 96.5% (inactive) | 105% (inactive) | 99.9% (inactive) | 118% (inactive) | 104% (inactive) | 96.7% (inactive) | 49% (inactive) | 103% (inactive) | 134% (inactive) | – | 85.8% (inactive) | 94.9% (inactive) | – | 96.9% (inactive) | 105% (inactive) | 65.6% (inactive) | 92.8% (inactive) | 79.4% (inactive) | 94% (inactive) |
| COc1ccc(CNC(=O)c2c(C)n([O-])c3ccccc3[n+]2=O)cc1 | 93.8% (inactive) | 102% (inactive) | 144% (inactive) | 94.3% (inactive) | 112% (inactive) | 82.6% (inactive) | -15.1% (active) | 101% (inactive) | 122% (inactive) | – | 153% (inactive) | 103% (inactive) | – | 99.7% (inactive) | 111% (inactive) | 112% (inactive) | 104% (inactive) | 94.9% (inactive) | 90.4% (inactive) |
| CC(=O)Nc1cc(C(c2ccccc2)c2ccccc2)cc(C(c2ccccc2)c2ccccc2)c1C | 60% (inactive) | 55.6% (inactive) | 81.7% (inactive) | 8.81% (active) | 55.4% (inactive) | 41.4% (inactive) | 45.6% (inactive) | 63.6% (inactive) | 64.3% (inactive) | – | 75.2% (inactive) | 69.8% (inactive) | – | 53.5% (inactive) | 54.9% (inactive) | 77.3% (inactive) | 79.2% (inactive) | 35.3% (inactive) | 64.8% (inactive) |
| Cc1ccc(S(=O)(=O)N2CCN(C(=O)CSc3nc4ccc(C)cc4[nH]3)CC2)cc1 | 105% (inactive) | 91.3% (inactive) | 116% (inactive) | 106% (inactive) | 110% (inactive) | 96.6% (inactive) | 97.2% (inactive) | 107% (inactive) | 143% (inactive) | 109% (inactive) | 126% (inactive) | 92.3% (inactive) | – | 101% (inactive) | 159% (inactive) | 110% (inactive) | 101% (inactive) | 74.8% (inactive) | 63.4% (inactive) |
